Dicer processing = inhibitors of human Dicer processing of pre-microRNA | Q9UPY3 | cat-ELCCA pre-miR-21 Dicer processing, chemiluminescence; stronger effect = higher value | z-score at 25 µM | hit rate 6% among 47,000; in the data active = z-score above about 3, passing the limit was not always enough;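 also: plate controls were vehicle for no effect and no enzyme for full effect; higher signal means more uncleaved substrate so more Dicer inhibition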
* hit, by the source's call. Only a selection was taken, and hits are over-represented in it overall.

SMILES	Dicer processing
CN(C)C(=S)SCc1ccccc1C(=O)Oc1c(Cl)cccc1Cl	3.6*
Cc1csc(Cn2nc(CC(=O)NNC(=S)Nc3ccccc3)c3ccccc3c2=O)n1	0.62
Clc1ccc(COc2ccncc2)c(Cl)c1	0.99
Cc1c(C)c(C)c(S(=O)(=O)Oc2ccc(Cl)c(Cl)c2)c(C)c1C	0.31
CCOC(=O)c1c(NC(=O)c2nc3ncccn3n2)sc2c1CCC2	0.2
CCCCS(=O)c1sc(C(=O)OCC)c2c1C(=O)CCC2 (stereo unspecified)	-0.86
Cc1nc(N2CCN(Cc3ccc4c(c3)OCO4)CC2)[nH]c(=O)c1CCC(C)C	3.7*
CSc1nc(N)n2nc(C3CC3)cc2n1	-2.2
COC(=O)c1scc(S(=O)(=O)Cc2ccco2)c1NN=C(C#N)C#N	4.8*
O=C(O)CCCc1nc(-c2cnc3n(c2=O)CCS3)no1	-0.26
O=C(Nc1ccc(F)cc1F)C(=S)NCc1cccs1	-0.05
CCOC(=O)NC1(NCC(C)C)Oc2ccccc2O1	6*
Cc1ccc(-c2cn3cc(-c4ccc(Br)cc4)nc3n2C)cc1	-0.28
CCCCC(=O)N(c1ccc2oc(=O)sc2c1)S(=O)(=O)c1ccc(OC)c(OC)c1	3.9*
c1ccc(C2CC(c3ccco3)n3ncnc3N2)cc1 (stereo unspecified)	0.17
Cc1cccc2cc(-c3noc(-c4ccccc4F)n3)c(=O)[nH]c12	-0.73
Cc1nnc2n1NC(c1ccc(F)cc1)C(C(=O)Nc1ccc(Br)cc1Cl)S2 (stereo unspecified)	3.4*
Cc1ccc(NS(=O)(=O)c2ccc(S(N)(=O)=O)cc2)cc1	-1.7
O=C(c1ccc(F)c(Cl)c1)c1ccc(F)c(Cl)c1	0.3
O=C(CSc1nnc2scc(-c3ccccc3)n12)Nc1nsc(-c2ccccc2)n1	0.12
COC(=O)C1=C(Nc2ccccc2NS(=O)(=O)c2ccc(C(F)(F)F)cc2Cl)CSC1	-0.77
CCOC(=O)CSc1n[nH]c(-c2ccncc2)n1	2
O=C(O)/C=C\C(=O)NCc1csc2ccccc12	5.3*
CC1CCCCN1S(=O)(=O)c1cc(Cl)ccc1Cl (stereo unspecified)	-1.1
CCOC(=O)C(=O)Nc1sc2c(c1C(=O)OCC)CC(C)(C)OC2	4.8*
SMILES	Dicer processing
NC(=O)COc1ccc(-c2noc(COc3ccc(Br)cc3)n2)cc1	-1.3
O=[N+]([O-])c1ccc(S(=O)(=O)c2ccccc2)cc1OS(=O)(=O)c1cc(Cl)cc(Cl)c1	0.67
C=CCN1C(=O)C(O)(CC(=O)c2ccc3c(c2)OCO3)c2ccccc21 (stereo unspecified)	4.3*
Cc1cc(Nc2ccccc2)n2ncnc2n1	-1.4
COc1ccc2cc(-c3ccn[nH]3)ccc2c1	-1.1
C#CC(C)(C)NC(=O)NCCCCCCNC(=O)NC(C)(C)C#C	1
Cc1cccc2c1N(C(C)C)C(=O)C2=O	1.6
Cc1ccc2nc(Nc3nc(C)c4ccccc4n3)[nH]c(=O)c2c1	-0.36
Cc1ccnc(NS(=O)(=O)c2ccc(Br)cc2)c1	2.6
Cc1cc(C)c(Nc2ncc(-c3ccc4c(c3)OCCCO4)s2)c(C)c1	-1.5
Cn1c(Cc2ccsc2)nnc1Sc1nc2ccc(Cl)cc2s1	1.2
Cc1ccc(CSc2nc(C)cc(=O)[nH]2)cc1	-1.6
Cc1ccc2oc3c(c(=O)c2c1)C(c1cccc(O)c1)N(Cc1ccc2c(c1)OCO2)C3=O (stereo unspecified)	2.8
O=C1CC(c2ccccc2)CC2=C1C(c1coc3ccccc3c1=O)Nc1ccccc1N2 (stereo unspecified)	2.9
COc1nc(-c2ccc(Cl)cc2)ccc1-c1noc(COc2ccccc2)n1	1.5
Nc1cccc(-c2nc3cc4sc(-c5cccc(N)c5)nc4cc3s2)c1	0.71
Cc1sc(NC2=NS(=O)(=O)c3ccccc32)nc1-c1ccc(Cl)cc1	3.6*
Cc1cc([N+](=O)[O-])ccc1N1CCCC1	-0.69
CCOC(=O)Nc1nc2ccc(C)cc2s1	0.79
CN1Cc2sccc2C(c2ccc(O)c(O)c2)C1 (stereo unspecified)	4.8*
N#Cc1cnc(Sc2nnc(-c3cccs3)n2-c2ccc(Cl)cc2)nc1N	-0.15
COc1cccc(C2Nc3cccc4cccc(c34)N2)c1O	0.69
O=C(CC1(O)C(=O)N(Cc2ccccc2Cl)c2ccccc21)c1ccccn1 (stereo unspecified)	1.9
COC(=O)c1sc(N2C(=O)C(O)=C(C(=O)c3cccs3)C2c2ccc(OC)cc2)nc1C (stereo unspecified)	1.7
Cc1nn(-c2ccccc2)c2nc(-c3ccco3)cc(C(F)(F)F)c12	0.61
SMILES	Dicer processing
O=c1[nH]c(=O)n(C2CCCO2)cc1F (stereo unspecified)	1.7
Cc1nc(-c2ccccc2)sc1C(=O)NNC(=O)c1ccc(C(F)(F)F)cc1	-0.25
Cc1ccc(N2C(=O)C3C4C=CC(O4)C3C2=O)cc1C (stereo unspecified)	0.04
C=CCn1c(=S)sc2c(Sc3nc4ccccc4[nH]3)ncnc21	-1.7
CSc1c(-c2ccccc2)c(N)nn1S(=O)(=O)c1ccccc1	1.1
CC1(C)Cc2c(sc3ncn4nc(-c5cccnc5)nc4c23)C(C)(C)N1	-0.21
COc1cc(C2C(C(=O)OC(C)C)=C(C)NC3=C2C(=O)CC(c2ccccc2)C3)cc(Cl)c1O (stereo unspecified)	1.3
C=CCN1C(=O)C2(/C(=C(/O)c3ccccc3)C(=O)C(=O)N2CCCN(C)C)c2ccccc21 (stereo unspecified)	4*

High-throughput results (PubChem)
